About 7,900 targets were measured; listed, in parts, are those with a hit and a random draw of the rest. About 0.6% of all pairs of compound and target were hits.
These targets were tested with CC(C)C1=C2N=C(C=C(N2N=C1)NCC3=CC=CC=C3)NCCCCCCN (assay: log2 fold change, soluble protein after heating vs DMSO (PISA); higher = thermal stabilisation; K562 cells, 10 uM, 30 min; active = over 0.2 and 3.5 SD of the protein, either way, in both replicates (recomputed)).
How it was run: (§1)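 Soluble protein was defined as the supernatant after 21,000xg for 90 min. It came from K562 cells at 2×10^6 cells/mL given 10 μM compound for 30 min, heated in aliquots for 3 min across 48°C-58°C, pooled, and extracted in PBS with 0.5% NP-40 at 4°C, and was quantified by TMTpro 16plex LC-MS/MS with equalised channel sums. Thermal stability against control samples, from duplicates, is reported as log2 fold change.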

UniProt P51148, sequence (P51148 whole entry, looked up): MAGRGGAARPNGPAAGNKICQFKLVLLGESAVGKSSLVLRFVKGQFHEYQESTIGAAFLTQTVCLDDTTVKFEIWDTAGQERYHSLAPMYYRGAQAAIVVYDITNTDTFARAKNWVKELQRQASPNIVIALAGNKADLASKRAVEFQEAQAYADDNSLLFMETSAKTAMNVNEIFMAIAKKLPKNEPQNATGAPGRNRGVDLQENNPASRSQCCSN
UniProt O43665, sequence (O43665 whole entry, looked up): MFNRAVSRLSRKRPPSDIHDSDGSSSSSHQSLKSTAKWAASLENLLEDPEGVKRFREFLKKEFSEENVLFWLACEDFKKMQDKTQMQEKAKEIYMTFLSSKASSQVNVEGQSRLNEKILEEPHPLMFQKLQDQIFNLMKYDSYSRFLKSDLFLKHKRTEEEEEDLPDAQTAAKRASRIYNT
UniProt Q92930, sequence (Q92930 whole entry, looked up): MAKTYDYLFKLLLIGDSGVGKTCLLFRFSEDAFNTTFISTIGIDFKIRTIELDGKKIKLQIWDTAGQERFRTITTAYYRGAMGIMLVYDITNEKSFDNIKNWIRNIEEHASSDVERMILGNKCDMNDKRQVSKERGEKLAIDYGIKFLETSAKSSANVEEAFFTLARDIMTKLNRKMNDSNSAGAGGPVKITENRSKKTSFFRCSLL
UniProt O94979, sequence (O94979 whole entry, looked up): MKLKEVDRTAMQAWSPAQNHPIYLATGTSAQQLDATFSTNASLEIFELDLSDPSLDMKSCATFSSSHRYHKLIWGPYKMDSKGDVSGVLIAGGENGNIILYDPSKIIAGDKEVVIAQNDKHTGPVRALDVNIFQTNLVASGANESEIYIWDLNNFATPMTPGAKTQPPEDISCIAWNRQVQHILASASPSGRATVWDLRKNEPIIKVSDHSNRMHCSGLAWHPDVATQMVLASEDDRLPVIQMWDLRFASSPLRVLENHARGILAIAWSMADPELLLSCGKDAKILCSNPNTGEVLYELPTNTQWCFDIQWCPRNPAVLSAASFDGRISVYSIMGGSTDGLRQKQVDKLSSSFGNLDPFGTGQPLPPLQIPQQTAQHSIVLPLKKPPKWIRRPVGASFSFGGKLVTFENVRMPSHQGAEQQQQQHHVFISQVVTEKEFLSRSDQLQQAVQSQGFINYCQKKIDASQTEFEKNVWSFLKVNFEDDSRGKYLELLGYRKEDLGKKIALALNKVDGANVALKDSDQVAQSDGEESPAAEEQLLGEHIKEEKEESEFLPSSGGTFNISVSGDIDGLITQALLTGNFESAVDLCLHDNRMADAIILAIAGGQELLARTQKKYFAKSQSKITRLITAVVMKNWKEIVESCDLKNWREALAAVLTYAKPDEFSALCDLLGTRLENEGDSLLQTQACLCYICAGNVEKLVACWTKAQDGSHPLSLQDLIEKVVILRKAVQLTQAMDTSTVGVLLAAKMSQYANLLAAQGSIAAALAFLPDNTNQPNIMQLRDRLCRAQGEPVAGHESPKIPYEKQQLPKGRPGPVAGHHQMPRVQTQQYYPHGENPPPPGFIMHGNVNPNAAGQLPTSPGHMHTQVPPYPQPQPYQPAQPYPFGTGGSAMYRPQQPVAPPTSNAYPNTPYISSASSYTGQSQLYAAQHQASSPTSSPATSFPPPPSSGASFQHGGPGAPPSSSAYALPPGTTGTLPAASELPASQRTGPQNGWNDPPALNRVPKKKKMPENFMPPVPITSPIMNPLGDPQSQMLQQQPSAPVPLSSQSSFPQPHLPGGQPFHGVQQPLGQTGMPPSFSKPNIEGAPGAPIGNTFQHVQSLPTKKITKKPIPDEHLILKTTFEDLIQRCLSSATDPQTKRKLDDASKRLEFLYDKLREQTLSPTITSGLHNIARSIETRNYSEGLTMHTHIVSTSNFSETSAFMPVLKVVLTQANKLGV
UniProt P52306, sequence (P52306 whole entry, looked up): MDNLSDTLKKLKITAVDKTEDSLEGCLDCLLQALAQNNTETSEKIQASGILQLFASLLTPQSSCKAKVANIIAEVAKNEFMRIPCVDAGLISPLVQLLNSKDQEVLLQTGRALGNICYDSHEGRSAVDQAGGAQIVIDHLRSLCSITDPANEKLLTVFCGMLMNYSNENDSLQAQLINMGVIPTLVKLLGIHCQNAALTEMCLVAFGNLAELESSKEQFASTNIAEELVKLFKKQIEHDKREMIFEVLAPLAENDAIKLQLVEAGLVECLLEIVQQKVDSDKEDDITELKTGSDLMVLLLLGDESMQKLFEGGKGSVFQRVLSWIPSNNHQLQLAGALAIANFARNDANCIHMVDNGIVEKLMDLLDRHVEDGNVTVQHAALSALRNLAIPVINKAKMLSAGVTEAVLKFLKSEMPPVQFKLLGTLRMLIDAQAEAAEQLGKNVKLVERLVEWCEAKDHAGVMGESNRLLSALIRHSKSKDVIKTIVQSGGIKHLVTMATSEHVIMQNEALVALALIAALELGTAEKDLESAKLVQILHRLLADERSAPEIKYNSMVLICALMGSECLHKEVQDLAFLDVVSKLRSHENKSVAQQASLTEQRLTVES
UniProt P58004, sequence (P58004 whole entry, looked up): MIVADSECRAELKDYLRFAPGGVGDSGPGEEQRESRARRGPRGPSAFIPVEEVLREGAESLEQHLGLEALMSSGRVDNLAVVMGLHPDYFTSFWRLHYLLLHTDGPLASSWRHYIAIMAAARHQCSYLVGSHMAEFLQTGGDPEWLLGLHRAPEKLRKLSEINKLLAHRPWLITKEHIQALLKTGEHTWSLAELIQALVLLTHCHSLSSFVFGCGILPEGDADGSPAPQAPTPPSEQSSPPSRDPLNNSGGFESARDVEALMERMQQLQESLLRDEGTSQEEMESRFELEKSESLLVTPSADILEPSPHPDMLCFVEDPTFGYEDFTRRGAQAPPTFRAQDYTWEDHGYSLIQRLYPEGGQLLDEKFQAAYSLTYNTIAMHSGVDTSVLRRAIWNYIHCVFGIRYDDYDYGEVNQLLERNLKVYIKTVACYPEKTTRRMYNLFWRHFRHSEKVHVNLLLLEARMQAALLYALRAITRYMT
UniProt Q04206, sequence (Q04206 whole entry, looked up): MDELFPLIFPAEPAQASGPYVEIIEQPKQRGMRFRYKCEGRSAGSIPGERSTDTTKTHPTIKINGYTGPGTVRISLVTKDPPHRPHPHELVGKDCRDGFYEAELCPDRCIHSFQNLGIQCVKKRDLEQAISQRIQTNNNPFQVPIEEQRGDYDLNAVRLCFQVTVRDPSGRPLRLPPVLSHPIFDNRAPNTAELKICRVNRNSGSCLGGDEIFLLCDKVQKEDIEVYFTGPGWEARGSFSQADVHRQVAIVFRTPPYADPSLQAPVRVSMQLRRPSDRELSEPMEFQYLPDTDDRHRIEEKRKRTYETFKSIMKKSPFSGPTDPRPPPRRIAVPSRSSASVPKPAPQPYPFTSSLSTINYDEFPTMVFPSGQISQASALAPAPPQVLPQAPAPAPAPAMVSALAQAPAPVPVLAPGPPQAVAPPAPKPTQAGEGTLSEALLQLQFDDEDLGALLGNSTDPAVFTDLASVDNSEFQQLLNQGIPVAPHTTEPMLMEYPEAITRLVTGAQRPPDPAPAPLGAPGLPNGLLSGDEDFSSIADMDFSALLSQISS
UniProt Q8N122, sequence (Q8N122 whole entry, looked up): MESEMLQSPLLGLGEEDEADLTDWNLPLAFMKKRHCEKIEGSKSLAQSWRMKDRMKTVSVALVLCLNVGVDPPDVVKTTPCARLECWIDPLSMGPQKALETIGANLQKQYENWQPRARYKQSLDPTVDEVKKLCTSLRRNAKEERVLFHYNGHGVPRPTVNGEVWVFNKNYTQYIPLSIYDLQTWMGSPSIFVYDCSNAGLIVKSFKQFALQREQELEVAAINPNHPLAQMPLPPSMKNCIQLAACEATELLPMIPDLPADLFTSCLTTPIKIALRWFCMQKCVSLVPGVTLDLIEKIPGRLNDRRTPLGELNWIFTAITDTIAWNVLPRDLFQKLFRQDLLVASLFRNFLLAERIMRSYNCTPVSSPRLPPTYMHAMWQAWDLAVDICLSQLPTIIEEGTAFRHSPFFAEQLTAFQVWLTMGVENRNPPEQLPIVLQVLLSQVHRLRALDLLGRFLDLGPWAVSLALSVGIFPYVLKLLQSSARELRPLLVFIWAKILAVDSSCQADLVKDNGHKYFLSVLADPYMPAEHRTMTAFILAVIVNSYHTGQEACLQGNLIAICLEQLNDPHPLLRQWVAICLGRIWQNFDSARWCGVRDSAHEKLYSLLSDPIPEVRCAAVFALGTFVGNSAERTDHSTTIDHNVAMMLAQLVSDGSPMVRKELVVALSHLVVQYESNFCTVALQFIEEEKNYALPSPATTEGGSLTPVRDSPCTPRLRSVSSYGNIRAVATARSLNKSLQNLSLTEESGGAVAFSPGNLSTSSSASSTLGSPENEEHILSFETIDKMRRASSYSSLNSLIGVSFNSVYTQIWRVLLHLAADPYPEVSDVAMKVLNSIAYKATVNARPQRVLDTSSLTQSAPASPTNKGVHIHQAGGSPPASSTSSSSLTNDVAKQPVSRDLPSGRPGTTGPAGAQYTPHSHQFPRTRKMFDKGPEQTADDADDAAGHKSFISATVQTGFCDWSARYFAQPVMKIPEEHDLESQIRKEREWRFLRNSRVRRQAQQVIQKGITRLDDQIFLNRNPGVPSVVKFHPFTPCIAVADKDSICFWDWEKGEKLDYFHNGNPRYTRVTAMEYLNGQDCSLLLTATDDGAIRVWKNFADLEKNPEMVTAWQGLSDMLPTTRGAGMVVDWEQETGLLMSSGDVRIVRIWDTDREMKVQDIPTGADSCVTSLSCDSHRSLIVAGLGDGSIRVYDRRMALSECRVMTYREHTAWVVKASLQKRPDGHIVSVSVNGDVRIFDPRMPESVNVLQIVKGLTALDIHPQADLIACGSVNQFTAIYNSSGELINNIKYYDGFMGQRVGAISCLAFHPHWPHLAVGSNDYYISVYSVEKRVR
UniProt Q8N5L8, sequence (Q8N5L8 whole entry, looked up): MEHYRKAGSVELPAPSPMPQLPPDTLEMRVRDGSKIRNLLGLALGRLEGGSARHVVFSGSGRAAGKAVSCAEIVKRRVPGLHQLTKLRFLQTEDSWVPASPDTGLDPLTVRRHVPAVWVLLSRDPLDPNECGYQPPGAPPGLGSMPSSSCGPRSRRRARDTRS

Row | Target | log2 fold change
1 | RPS6KA1 isoform 2 (UniProt Q15418) | -0.164 (inactive)
2 | RRP9 (UniProt O43818) | -0.04 (inactive)
3 | SLC19A1 (UniProt P41440) | 0.104 (inactive)
4 | RBM12 (UniProt Q9NTZ6) | -0.237 (inactive)
5 | RNF167 (UniProt Q9H6Y7) | -0.047 (inactive)
6 | SEPTIN5 (UniProt Q99719) | 0.034 (inactive)
7 | RUNX1 isoform 8 (UniProt Q01196) | -0.184 (inactive)
8 | RAP1GDS1 isoform 5 (UniProt P52306) | -0.277 (active)
9 | RBM33 (UniProt Q96EV2) | -0.018 (inactive)
10 | RSRC2 (UniProt Q7L4I2) | -0.013 (inactive)
11 | RGS10 (UniProt O43665) | -0.057 (inactive)
12 | SEC31A (UniProt O94979) | -0.008 (inactive)
13 | RPTOR (UniProt Q8N122) | -0.187 (inactive)
14 | RPS16 (UniProt P62249) | -0.02 (inactive)
15 | RELA (UniProt Q04206) | -0.018 (inactive)
16 | RCOR1 (UniProt Q9UKL0) | 0.002 (inactive)
17 | SETMAR (UniProt Q53H47) | 0.227 (inactive)

Row | Target | log2 fold change
18 | RAB5C isoform 2 (UniProt P51148) | 0.064 (inactive)
19 | ROCK2 (UniProt O75116) | -0.138 (inactive)
20 | ROCK1 (UniProt Q13464) | -0.026 (inactive)
21 | SLC18B1 (UniProt Q6NT16) | -0.356 (active)
22 | SAAL1 (UniProt Q96ER3) | 0.012 (inactive)
23 | RPS2 (UniProt P15880) | -0.004 (inactive)
24 | RPP25L (UniProt Q8N5L8) | -0.293 (inactive)
25 | RECQL (UniProt P46063) | -0.033 (inactive)
26 | RABGAP1L isoform 3 (UniProt Q5R372) | -0.068 (inactive)
27 | RRP12 (UniProt Q5JTH9) | 0.272 (inactive)
28 | SCD (UniProt O00767) | -0.222 (inactive)
29 | SESN2 (UniProt P58004) | -0.407 (inactive)
30 | RPS9 (UniProt P46781) | -0.025 (inactive)
31 | RSRC1 (UniProt Q96IZ7) | -0.071 (inactive)
32 | RAB8B (UniProt Q92930) | -0.002 (inactive)
33 | RBM8A (UniProt Q9Y5S9) | 0.128 (inactive)

Each target was assayed with CC(C)C[C@@H](C=O)NC(=O)[C@H](CC(C)C)NC(=O)[C@H](CC(C)C)NC(=O)OCc1ccccc1 in the same assay as above.
How it was run: as §1

Row | Target | log2 fold change
34 | RPS6KA1 isoform 2 (UniProt Q15418) | 0.059 (inactive)
35 | RRP9 (UniProt O43818) | -0.002 (inactive)
36 | SLC19A1 (UniProt P41440) | 0.045 (inactive)
37 | RBM12 (UniProt Q9NTZ6) | 0.009 (inactive)
38 | RNF167 (UniProt Q9H6Y7) | -0.009 (inactive)
39 | SEPTIN5 (UniProt Q99719) | -0.051 (inactive)
40 | RUNX1 isoform 8 (UniProt Q01196) | 0.082 (inactive)
41 | RAP1GDS1 isoform 5 (UniProt P52306) | -0.005 (inactive)
42 | RBM33 (UniProt Q96EV2) | -0.01 (inactive)
43 | RSRC2 (UniProt Q7L4I2) | -0.026 (inactive)
44 | RGS10 (UniProt O43665) | -0.004 (inactive)
45 | SEC31A (UniProt O94979) | 0.033 (inactive)
46 | RPTOR (UniProt Q8N122) | -0.011 (inactive)
47 | RPS16 (UniProt P62249) | 0.035 (inactive)
48 | RELA (UniProt Q04206) | 0.031 (inactive)
49 | RCOR1 (UniProt Q9UKL0) | -0.034 (inactive)
50 | SETMAR (UniProt Q53H47) | -0.061 (inactive)

Row | Target | log2 fold change
51 | RAB5C isoform 2 (UniProt P51148) | -0.042 (inactive)
52 | ROCK2 (UniProt O75116) | 0.034 (inactive)
53 | ROCK1 (UniProt Q13464) | 0.012 (inactive)
54 | SLC18B1 (UniProt Q6NT16) | -0.05 (inactive)
55 | SAAL1 (UniProt Q96ER3) | 0.032 (inactive)
56 | RPS2 (UniProt P15880) | 0.061 (inactive)
57 | RPP25L (UniProt Q8N5L8) | 0.035 (inactive)
58 | RECQL (UniProt P46063) | -0.02 (inactive)
59 | RABGAP1L isoform 3 (UniProt Q5R372) | -0.034 (inactive)
60 | RRP12 (UniProt Q5JTH9) | 0.243 (inactive)
61 | SCD (UniProt O00767) | 0.101 (inactive)
62 | SESN2 (UniProt P58004) | 0.055 (inactive)
63 | RPS9 (UniProt P46781) | 0 (inactive)
64 | RSRC1 (UniProt Q96IZ7) | 0.009 (inactive)
65 | RAB8B (UniProt Q92930) | 0.046 (inactive)
66 | RBM8A (UniProt Q9Y5S9) | 0.024 (inactive)

What follows are targets tested with CC(C)N(C[C@H]1O[C@@H](n2cnc3c(N)ncnc32)[C@H](O)[C@@H]1O)[C@H]1C[C@@H](CCc2nc3cc(C(C)(C)C)ccc3[nH]2)C1 [pinometostat] in the same assay as above.
How it was run: as §1

Row | Target | log2 fold change
67 | RPS6KA1 isoform 2 (UniProt Q15418) | -0.006 (inactive)
68 | RRP9 (UniProt O43818) | 0.01 (inactive)
69 | SLC19A1 (UniProt P41440) | 0.052 (inactive)
70 | RBM12 (UniProt Q9NTZ6) | -0.043 (inactive)
71 | RNF167 (UniProt Q9H6Y7) | 0.015 (inactive)
72 | SEPTIN5 (UniProt Q99719) | -0.041 (inactive)
73 | RUNX1 isoform 8 (UniProt Q01196) | 0.069 (inactive)
74 | RAP1GDS1 isoform 5 (UniProt P52306) | 0.067 (inactive)
75 | RBM33 (UniProt Q96EV2) | -0.01 (inactive)
76 | RSRC2 (UniProt Q7L4I2) | -0.019 (inactive)
77 | RGS10 (UniProt O43665) | 0.087 (inactive)
78 | SEC31A (UniProt O94979) | 0.071 (inactive)
79 | RPTOR (UniProt Q8N122) | -0.012 (inactive)
80 | RPS16 (UniProt P62249) | 0.102 (inactive)
81 | RELA (UniProt Q04206) | 0.003 (inactive)
82 | RCOR1 (UniProt Q9UKL0) | 0.026 (inactive)
83 | SETMAR (UniProt Q53H47) | 0.078 (inactive)

Row | Target | log2 fold change
84 | RAB5C isoform 2 (UniProt P51148) | -0.028 (inactive)
85 | ROCK2 (UniProt O75116) | 0.021 (inactive)
86 | ROCK1 (UniProt Q13464) | 0.027 (inactive)
87 | SLC18B1 (UniProt Q6NT16) | 0.02 (inactive)
88 | SAAL1 (UniProt Q96ER3) | 0.073 (inactive)
89 | RPS2 (UniProt P15880) | 0.222 (inactive)
90 | RPP25L (UniProt Q8N5L8) | -0.002 (inactive)
91 | RECQL (UniProt P46063) | -0.013 (inactive)
92 | RABGAP1L isoform 3 (UniProt Q5R372) | -0.006 (inactive)
93 | RRP12 (UniProt Q5JTH9) | 0.315 (inactive)
94 | SCD (UniProt O00767) | 0 (inactive)
95 | SESN2 (UniProt P58004) | 0.081 (inactive)
96 | RPS9 (UniProt P46781) | 0.206 (inactive)
97 | RSRC1 (UniProt Q96IZ7) | -0.017 (inactive)
98 | RAB8B (UniProt Q92930) | -0.091 (inactive)
99 | RBM8A (UniProt Q9Y5S9) | -0.015 (inactive)

From the supplement of paper PMC10849652
